Source: PubChem
An excerpt weighted towards active compounds, which were near 21% of everything screened.
NS1 function inh = blocks influenza NS1 protein function; Potency, µM (top dose mostly 46.1 µM); 270,000 tested, 0.4% active; calls by dose curve; further: actives are rising curves; nearly all actives have a fitted effect of over 50% in size
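Read-out: OD600 growth recovery of NS1-expressing budding yeast. Cells grown overnight at 30C in -URA glucose medium, washed, resuspended and diluted 1:100 in 2% galactose assay medium, pH 6.0. Same strain lacking NS1 served as positive control.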
Sm TGR inh = inhibitors of Schistosoma mansoni thioredoxin glutathione reductase; 360,000 tested, 3% active; purified TGR, DTNB reduction, TNB absorbance 405 nm; Potency, µM (top dose mostly 114 µM), hits mostly inhibitors; Q962Y6; further: nearly all actives have a fitted effect of over 60% in size
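First, TGR (20 nM dispensed) and NADPH were mixed with compound. Second, a 15 min room-temperature incubation followed. Third, further NADPH and then DTNB were added to start the reaction. Finally, TNB absorbance was monitored kinetically.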
CHX counter = affects cycloheximide protein synthesis inhibition readout, counter-screen; 300,000 tested, 12% active; AID 2314; max response, %; cell reporter, cycloheximide protein synthesis inhibition counterscreen; in the data active means max response mostly above about 13%, no sharp cut-off; inactive means mostly below about 14%; further: read at 38.3 µM for the half of the compounds with a filed dose
Pf growth 96h = P. falciparum growth inhibition at 96 hour, primary screen for plastid delayed-death inhibitors | Potency, µM (top dose mostly 28.7 µM), hits mostly inhibitors | P. falciparum luciferase reporter growth, 96 h | 320,000 tested, 6.9% active | AID 504834
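Cell-based qHTS: luciferase-tagged P. falciparum in erythrocytes (2% hematocrit, 0.05% parasitemia final) incubated with compounds for 96 hours, 37 C, 5% CO2; luciferase detection reagent then added and luminescence measured.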
Pf growth 48h = inhibits P. falciparum growth in the first generation, 48 h | P. falciparum luciferase growth in erythrocytes, 48 h | Potency, µM (series often up to 28.7 µM), usual class: inhibitors | 310,000 tested, 5.9% active
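Erythrocytes infected with P. falciparum carrying an integrated firefly luciferase reporter (2% hematocrit, 0.1% parasitemia final) were exposed to compounds in RPMI 1640 with 0.5% Albumax at 37 C, 5% CO2. Growth inhibition was scored as reduced luminescence.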
Shiga inhibitor = blocks Shiga toxin action in Vero cells; Vero cells, Shiga toxin protein synthesis inhibition reporter; inhibition, % at 38.7 µM; 290,000 tested, 9.2% active; AID 2315; in the data active means inhibition mostly above about 28%, no sharp cut-off; inactive means mostly below about 43%
A number is an active result; ! = a repeat was not active. Unless noted, the call rests on the fitted dose curve; in most records, active means well fitted curve in the direction sought with a large enough effect; inconclusive means small, poorly fitted or top-dose-only effect, or another doubt; inactive means no such curve, though single readings can be large; an effect the other way counts as inactive or inconclusive.

How did C#Cc1ccc([C@H]2C=C(C(=O)NC3CC3)O[C@@H](OCC)[C@@H]2CCCO)cc1 do in these assays?
NS1 function inh: inactive; Sm TGR inh: inactive; CHX counter: inactive; Pf growth 96h: inconclusive; Pf growth 48h: inconclusive; Shiga inhibitor: inactive

Results for NC(=O)c1c(NC(=O)CN2CCOCC2)sc2c1CCC2 ?
NS1 function inh: inactive; Sm TGR inh: 35µM; CHX counter: inactive; Pf growth 96h: inactive; Pf growth 48h: inactive; Shiga inhibitor: inactive

What do the screens show for `COc1ccc(C)cc1N/C(N)=N/c1nc(C)cc(C)n1`?
Sm TGR inh: inactive; CHX counter: inactive; Pf growth 96h: inconclusive; Pf growth 48h: 11.7µM; Shiga inhibitor: inactive

Results for O=C(NCCc1ccccc1)c1ccc(CS(=O)Cc2ccc(Cl)cc2)o1 (centres undefined) ?
NS1 function inh: inactive; Sm TGR inh: 35.5µM!; CHX counter: inactive; Pf growth 96h: inactive; Pf growth 48h: inactive; Shiga inhibitor: inactive

Results for O=C(CSc1nnc(COc2ccccc2)n1-c1ccccc1)c1cccs1 ?
NS1 function inh: inactive; Sm TGR inh: inactive; CHX counter: 34; Pf growth 96h: inconclusive; Pf growth 48h: inactive; Shiga inhibitor: inactive

How did CCC(C)NC(=O)c1cccc(NC(=O)c2nsc3ccccc23)c1 (centres undefined) do in these assays?
Sm TGR inh: inactive

How did O=C(CSc1nccn1-c1cccc(Cl)c1)Nc1ccc2c(c1)OCO2 do in these assays?
Sm TGR inh: inactive

Results for COc1cc(-c2nc(C(=O)NCC3CCCO3)cc3c2[nH]c2ccccc23)cc(OC)c1OC (centres undefined) ?
NS1 function inh: inactive; Sm TGR inh: inactive; CHX counter: inactive; Pf growth 96h: 6.57µM; Pf growth 48h: inconclusive; Shiga inhibitor: inactive

Results for O=C(NC1CCN(S(=O)(=O)c2cccc(F)c2)CC1)c1ccc(F)cc1 ?
NS1 function inh: inactive; Sm TGR inh: inactive; CHX counter: inactive; Pf growth 96h: 10.4µM; Pf growth 48h: inconclusive; Shiga inhibitor: inactive

What do the screens show for `CCN(C(=O)COn1nnc2ccc(S(=O)(=O)N(C)C)cc21)C1CCS(=O)(=O)C1` (centres undefined)?
Sm TGR inh: inactive; Pf growth 96h: inactive; Pf growth 48h: inactive

What do the screens show for `Nc1ccccc1SC/C=C/CSc1ccccc1N`?
NS1 function inh: inactive; Sm TGR inh: inactive; CHX counter: 37; Pf growth 96h: inactive; Shiga inhibitor: 68

Results for O=C(NCCCN1CCOCC1)C1CCN(S(=O)(=O)c2cccc(Cl)c2Cl)CC1 ?
Sm TGR inh: inactive; Pf growth 96h: inconclusive; Pf growth 48h: inactive

Results for CCCCC(=O)Nc1ccc2c(c1)nc(CCN1CCN(c3ccccn3)CC1)n2C ?
NS1 function inh: inactive; Sm TGR inh: inactive; CHX counter: inactive; Pf growth 96h: inactive; Pf growth 48h: inactive; Shiga inhibitor: inactive

What do the screens show for `COCCN(C(=S)Nc1c(C)cccc1C)C(C)c1cccs1` (centres undefined)?
Sm TGR inh: inactive; CHX counter: inactive; Pf growth 96h: inactive; Pf growth 48h: inactive; Shiga inhibitor: inactive

Results for CNC(=O)c1ccc(NC(=O)C2CCN(c3ncnc4sc(C)c(C)c34)CC2)cc1 ?
NS1 function inh: inactive; Sm TGR inh: inactive; CHX counter: inactive; Pf growth 96h: inconclusive; Pf growth 48h: inconclusive; Shiga inhibitor: inactive

What do the screens show for `Cc1nn(CCCC(=O)NCCc2ccc(Cl)cc2)c(=O)c2nn(-c3ccccc3)c(C)c12`?
NS1 function inh: inactive; Sm TGR inh: inactive; CHX counter: inactive; Pf growth 96h: 13µM; Pf growth 48h: inactive; Shiga inhibitor: inactive

How did CC(=O)N1CCc2cc(S(=O)(=O)NC(Cc3ccccc3)C(=O)NCc3ccccc3Cl)ccc21 (centres undefined) do in these assays?
Sm TGR inh: inactive

Results for CN(C)c1cccc2c(S(=O)(=O)N3CCCC3)cccc12 ?
NS1 function inh: inactive; Sm TGR inh: inactive; CHX counter: 34.4; Pf growth 96h: inactive; Pf growth 48h: inactive; Shiga inhibitor: inactive

Results for CCOc1ccc(NC(=S)N(CCN2CCOCC2)Cc2cc3cc4c(cc3[nH]c2=O)OCCO4)cc1 ?
NS1 function inh: inactive; Sm TGR inh: inactive; CHX counter: inactive; Pf growth 96h: inconclusive; Pf growth 48h: inconclusive; Shiga inhibitor: inactive

How did O=C(c1ccco1)N1CCN(C(c2ccc(F)cc2)c2nnnn2Cc2cccs2)CC1 (centres undefined) do in these assays?
NS1 function inh: inactive; Sm TGR inh: inconclusive; CHX counter: inactive; Pf growth 96h: 0.93µM; Pf growth 48h: inconclusive; Shiga inhibitor: inactive

Results for O=C(Cc1ccccc1[N+](=O)[O-])NCCC1=CCCCC1 ?
NS1 function inh: inactive; CHX counter: 26; Pf growth 96h: inconclusive; Pf growth 48h: inactive; Shiga inhibitor: 61

How did COC(=O)c1ccc(NC(=S)NC(=O)C2CCC2)cc1 do in these assays?
NS1 function inh: inactive; Sm TGR inh: inconclusive; CHX counter: 26; Pf growth 96h: inactive; Pf growth 48h: inactive; Shiga inhibitor: 64

How did COC(=O)c1c(NC(=O)CN2CCC3(O)CCCCC3C2c2ccc(F)cc2)sc(C)c1C (centres undefined) do in these assays?
NS1 function inh: inconclusive; Sm TGR inh: inactive; CHX counter: inactive; Pf growth 96h: inconclusive; Pf growth 48h: 8.3µM; Shiga inhibitor: inactive

What do the screens show for `Cc1ccc(S(=O)(=O)N2CCN(C(=O)CSc3ccc(F)cc3)CC2)cc1`?
NS1 function inh: inactive; Sm TGR inh: inactive; CHX counter: inactive; Pf growth 96h: inconclusive; Pf growth 48h: inactive; Shiga inhibitor: inactive

How did O=C(O)c1cccnc1C(=O)N1CCc2c([nH]c3ccccc23)C1C(F)(F)F (centres undefined) do in these assays?
NS1 function inh: inactive; Sm TGR inh: inactive; CHX counter: inactive; Pf growth 96h: inactive; Pf growth 48h: inactive; Shiga inhibitor: inactive

Results for CCN(CC)S(=O)(=O)c1ccc(OC)c(NC(=O)CC2CCCC2)c1 ?
NS1 function inh: inactive; Sm TGR inh: inactive; CHX counter: inactive; Pf growth 96h: inconclusive; Pf growth 48h: inconclusive; Shiga inhibitor: inactive

How did COc1cccc(-n2nc(C(C)=O)c(C#N)c2-c2ccco2)c1 do in these assays?
NS1 function inh: inactive; Sm TGR inh: inactive; CHX counter: inactive; Pf growth 96h: inactive; Pf growth 48h: inactive; Shiga inhibitor: inactive

How did O=C(Nc1cccnc1Cl)c1ccc(Cl)cc1 do in these assays?
NS1 function inh: inactive; Sm TGR inh: inactive; CHX counter: 36.2; Pf growth 96h: inactive; Pf growth 48h: inactive; Shiga inhibitor: 70.4

Results for C#CCN1C(=O)S/C(=C\c2ccc(N3CCOCC3)cc2C)C1=O ?
NS1 function inh: inactive; CHX counter: 24.2; Pf growth 96h: inactive; Pf growth 48h: inactive; Shiga inhibitor: 69.8

How did Cc1ccc(-n2nc3c(c2NC(=O)CC(C)C)CS(=O)C3)cc1 (centres undefined) do in these assays?
NS1 function inh: inactive; Sm TGR inh: 50µM; CHX counter: inactive; Pf growth 96h: inactive; Pf growth 48h: inactive; Shiga inhibitor: inactive

What do the screens show for `Cc1ccc(S(=O)(=O)CCC(=O)Nc2ccc(OC(F)(F)F)cc2)cc1`?
Sm TGR inh: inactive
